Assay outcomes (PubChem BioAssay)
Sampled rows, rich in hits. Any-hit rate of the full collection: about 2.6%.
Myc binder – binds human c-Myc on microarray; AID 624141; calls only; small molecule microarray, His-c-Myc binding, anti-His fluorescence; P01106; hit rate 1.5% among 17,000;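 active = spot fluorescence over background with P-value below 7% in all four replicate spots, showing protein binding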
Target sequence (P01106 whole entry, looked up): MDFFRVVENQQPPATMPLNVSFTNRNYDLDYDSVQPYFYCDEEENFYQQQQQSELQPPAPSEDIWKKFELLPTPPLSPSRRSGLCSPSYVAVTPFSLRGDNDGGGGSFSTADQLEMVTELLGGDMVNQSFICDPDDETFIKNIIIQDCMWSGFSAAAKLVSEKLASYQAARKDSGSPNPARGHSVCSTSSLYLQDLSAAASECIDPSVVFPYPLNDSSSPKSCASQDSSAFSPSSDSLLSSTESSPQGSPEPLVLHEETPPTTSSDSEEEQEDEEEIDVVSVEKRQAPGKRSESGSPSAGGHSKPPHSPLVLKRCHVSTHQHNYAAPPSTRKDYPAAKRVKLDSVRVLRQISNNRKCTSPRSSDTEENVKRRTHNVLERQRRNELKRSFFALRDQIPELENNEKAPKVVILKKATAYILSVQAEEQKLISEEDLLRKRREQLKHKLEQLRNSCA
STAT3 binder – binds human STAT3 on microarray. P40763. Small molecule microarray, His-STAT3 binding, anti-His fluorescence. calls only. hit rate 0.2% among 17,000;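 active = compounds whose four printed spots each show fluorescence over background unusually high for their array block, chance value under 7%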
p53 PUMA act – restores mutant p53 pathway signaling in SW480 cells; AID 624151; hit rate 1.5% among 28,000; SW480 PUMA-promoter luciferase, p53 mutant reactivation; activation, % at 9.98 µM; in the data active = activation above about 52%
p53 mut binder – binders of human mutant p53 | small molecule microarray binding, anti-GST fluorescence | calls only | hit rate 0.4% among 17,000 | AID 624136;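 active = compounds whose four printed spots each glow above background more than chance allows, each with a p-value under 7%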
NFkB SMM – binds human NF-kappa-B p105 on microarray; P19838; Small molecule microarray, anti-His fluorescence binding; calls only; hit rate 1.3% among 17,000;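 active = spot fluorescence over background significantly raised, with a chance value under 7% in all four replicate spots of the compound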;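 also: probe protein is his-tagged human p50 processed subunit at 1 µg/ml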
A number is an active result; – = inactive; · = not tested or not shown; + = active, no number.

SMILES	Myc binder	STAT3 binder	p53 PUMA act	p53 mut binder	NFkB SMM
Cc1noc(C)c1S(=O)(=O)N(C)C[C@@H]1OCCCC[C@H](C)Oc2ccc(NC(=O)NC(C)C)cc2C(=O)N([C@@H](C)CO)C[C@H]1C	–	–	–	–	–
c1ccc(OCCCc2nc(-c3ccccn3)no2)cc1	–	–	69	–	–
CCOC(=O)c1cc(-c2ccccc2)sc1NC(=S)Nc1cnccn1	–	–	–	–	–
O=C(NCCCN1CCCC1=O)Nc1ccc(Br)cc1	·	·	–	·	·
Cc1ccc2nc(-c3ccc(NC(=O)CS(=O)(=O)Cc4ccccc4)cc3)sc2c1	·	·	75	·	·
C=CCOC(=O)[C@H]1[C@@H]2C(=O)O[C@@H](c3ccccc3)[C@@H](c3ccccc3)N2[C@@H](c2ccc(OCCOC(=O)[C@@H]3C[C@@H]4C(=O)N[C@@H](CC(C)C)C(=O)N4[C@@H]3c3cccc(OCCO)c3)cc2)[C@]12C(=O)Nc1ccc(I)cc12	–	–	·	+	+
C[C@H](CO)N1C[C@H](C)[C@@H](CN(C)CC2CC2)OCCCC[C@H](C)Oc2ccc(NC(=O)Nc3cccc4ccccc34)cc2C1=O	–	–	·	–	+
O=C(N[C@@H](Cc1ccccc1)Cn1cc(CN2C(=O)COC[C@H]2c2ccccc2)nn1)c1ccccc1	–	–	·	+	–
Cc1ccc2nc(-c3ccc(NC(=O)Cn4nc([N+](=O)[O-])c(Cl)c4C)cc3)sc2c1	·	·	80	·	·
C[C@H](CO)N1C[C@H](C)[C@H](CN(C)C(=O)Nc2cccc3ccccc23)Oc2ccc(NC(=O)Nc3cccc4ccccc34)cc2CC1=O	–	–	–	–	–
O=C1c2ccccc2C(=O)N1CCCc1nc(-c2ccccn2)no1	·	·	–	·	·
COC(=O)c1ccccc1NC(=O)C(C)Oc1ccc2c(C)cc(=O)oc2c1 (stereo not drawn)	·	·	–	·	·
O=S(=O)(Nc1ncccn1)c1ccc(NC(=S)Nc2ccc3c(c2)CCC3)cc1	·	·	–	·	·
N#Cc1c(NC(=O)c2cc3nc(-c4ccco4)cc(C(F)(F)F)n3n2)sc2c1CCCCC2	·	·	–	·	·
Cc1ccc2nc(-c3ccc(NC(=O)CN4C(=O)c5ccccc5C4=O)cc3)sc2c1	–	–	–	–	–
C[C@@H]1CCCCO[C@@H](CN(C)C(=O)C2CCCCC2)[C@@H](C)CN([C@H](C)CO)C(=O)c2cc(NS(=O)(=O)c3cccs3)ccc2O1	+	–	–	–	+
CC(C)NC(=O)Nc1ccc2c(c1)C(=O)N([C@@H](C)CO)C[C@@H](C)[C@@H](CN(C)S(=O)(=O)c1ccccc1)OCCCC[C@@H](C)O2	+	+	–	–	–
O=C1/C(=C/c2ccc(N3CCOCC3)cc2)CCC1C1CCCC1 (stereo not drawn)	·	·	65	·	·
C[C@@H]1CCCCO[C@H](CN(C)C(=O)CCC(F)(F)F)[C@H](C)CN([C@@H](C)CO)C(=O)c2cc(NC(=O)CCC(F)(F)F)ccc2O1	–	–	–	–	+
Nc1[nH]nc2nc3ccccc3nc12	–	–	64	–	–
CCOc1ccc(-c2nnc(SCC(=O)O)n2-c2ccccc2)cc1	–	–	–	–	–
CNC(=O)CCc1nc(-c2ccc(Cl)cc2)no1	–	–	–	–	–
COc1ccc(C)cc1S(=O)(=O)N1CCCC(C(=O)Nc2ccccc2F)C1 (stereo not drawn)	·	·	–	·	·
C[C@@H]1O[C@@H](O[C@H]2[C@H](O[C@H]3CC[C@@]4(C)C(CC[C@]5(C)C4C=C[C@]46OC[C@@]7(CCC(C)(C)C[C@H]74)[C@@H](O)C[C@]65C)[C@]3(C)CO)O[C@H](CO)[C@@H](O)[C@@H]2O[C@@H]2O[C@H](CO)[C@@H](O[C@@H]3O[C@@H](C)[C@H](O)[C@@H](O)[C@H]3O)[C@H](O)[C@H]2O)[C@H](O)[C@H](O)[C@H]1O (stereo partly drawn)	+	–	–	–	+
COC(=O)c1sccc1NC(=O)CN1c2cccc3cccc(c23)S1(=O)=O	·	·	–	·	·
SMILES	Myc binder	STAT3 binder	p53 PUMA act	p53 mut binder	NFkB SMM
CN(C)c1c(F)cc(C(=O)NC(=O)NC2=NCCS2)cc1F	·	·	61	·	·
C[C@@H]1CCCCO[C@@H](CN(C)C(=O)c2ccccc2)[C@@H](C)CN([C@H](C)CO)C(=O)c2cc(NC(=O)Nc3cccc4ccccc34)ccc2O1	+	–	·	+	+
CC(NC(=O)COc1ccc(Cl)cc1Cl)C(=O)O (stereo not drawn)	–	–	–	–	–
Cc1nnc(SCc2nc(N)nc(Nc3ccccc3)n2)s1	–	–	–	–	–
CC(=O)c1ccc(NC(=O)CSc2nc3ccc(NC(=O)c4ccccc4Cl)cc3s2)cc1	·	·	81	·	·
COc1ccc(-c2oc3cc(O[C@@H]4O[C@@H](C)[C@H](O)[C@@H](O)[C@H]4O)cc(O)c3c(=O)c2O[C@@H]2O[C@H](CO)[C@@H](O)[C@H](O)[C@H]2O)cc1	–	–	–	–	–
CCOc1ccc(NC(=O)CSc2ncccn2)cc1	·	·	54	·	·
Cc1cc(Oc2ccccc2)nc(SCC(=O)Nc2ccc(Cl)cc2Cl)n1	·	·	–	·	·
O=C1O[C@H](c2ccccc2)[C@H](c2ccccc2)N2[C@H]1[C@@H](C(=O)N1CCCCCCC1)[C@]1(C(=O)Nc3ccc(C#CC4(O)CCCCCC4)cc31)[C@H]2c1ccc(O)cc1	–	–	·	–	–
C[C@H](CO)N1C[C@H](C)[C@@H](CN(C)C(=O)C2CCCCC2)OCCCC[C@H](C)Oc2ccc(NS(=O)(=O)c3cccs3)cc2C1=O	–	–	–	–	–
COc1cccc(CN2CCN(C(=S)NCc3ccco3)CC2)c1	·	·	–	·	·
COC(=O)c1cccc(-n2c(CCC(=O)O)ccc2-c2cccs2)c1	–	–	63	–	–
COc1ccc(CN2C(=O)C(O)(CC(=O)c3ccc(Cl)s3)c3ccccc32)cc1OC (stereo not drawn)	·	·	–	·	·
O=C(CSc1nnc(-c2ccccc2)n1-c1ccccc1)Nc1cccc(Br)c1	–	–	–	–	–
COC(=O)c1ccc(Cl)c(NC(=O)CSc2nnc(-c3cc(OC)cc(OC)c3)o2)c1	·	·	–	·	·
Cc1ccc(-c2cc(C(=O)Nc3sc(C)c(-c4ccccc4)c3C(N)=O)c3ccccc3n2)o1	·	·	105	·	·
CCOc1cc(CO)c(Br)cc1OCC(=O)O	+	–	–	–	–
Cc1nn(C(=O)Cn2nc([N+](=O)[O-])cc2C)c(C)c1Cl	+	–	–	–	–
O=C(O)/C=C/C(=O)N(Cc1ccccc1)Cc1ccccc1	·	·	–	·	·
